Bioassay records as filed in PubChem BioAssay.
TGFb inhibitor – TGF-b pathway inhibition; HepG2 CAGA-GFP TGF-b/SMAD3 reporter, GFP fluorescence, 18 h; TGF-beta stimulated, 500 pg/mL final; Potency, µM (series often up to 46.1 µM), for inactives: at the top dose activity, negative = inhibition, hits mostly inhibitors; hit rate 1.2% among 410,000; also: potency is read from the fitted curve at half-maximal effect; % is scaled to controls: 0 for no effect and ±100 for the full control effect; nearly all actives have a fitted effect of over 65% in size
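HEPG2 CAGA-GFP, 1000 cells/well; 2 h settle, 37 C; cpd via pin tool; TGF-b 500 pg/mL final; 18 h, 37 C; GFP imaging ex488/em500-530; %Activity normalised to -TGF-b and +DMSO controls; CRC fit, curve class.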
HepG2 tox – HepG2 cytotoxicity, counter-screen for TGF-b inhibitors; HepG2 CAGA-GFP viability, ATP luminescence, 18 h; Potency, µM (titrated, usually from 46.1 µM), without a hit: at the highest dose activity change, negative = cytotoxicity, usual class: cytotoxic; hit rate 0.76% among 410,000; AID 588856; also: potency is read from the fitted curve at half-maximal effect
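HepG2 CAGA-GFP cells (1000/well, DMEM with 1% FBS) received compound, then TGF-beta at 500 pg/mL final, and were incubated 18 hours at 37 degrees C. Viability was read by CellTiter-Glo luminescence. Media-only wells were set as complete cell-killing and DMSO as no toxicity.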
ATXN2 expr inh – ATXN2 expression inhibition | HEK-293 ATXN2-luciferase reporter, luminescence, 24 h | Potency, µM (doses to about 57 µM), for the others: at the highest dose activity change, negative = inhibition, hits mostly inhibitors | hit rate 0.72% among 360,000 | AID 1745845; also: potency is read from the fitted curve at half-maximal effect; % is scaled to controls: 0 for no effect and ±100 for the full control effect; nearly all actives have a fitted effect of over 55% in size
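qHTS (up to 57 uM final) was run with 24 h compound exposure of reporter cells at 37 °C. Each well was multiplexed: SteadyGlo luminescence measured ATXN2-luciferase expression after a fluorogenic Gly-Phe-AFC viability readout (25 uM final).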
IL-1B inflam inh – inflammasome signaling inhibition, IL-1 beta readout | THP-1 LPS/ATP IL-1B secretion, AlphaLISA, 16 h; hits give low values | activity change, % at 57.5 µM | hit rate 4.7% among 360,000 | AID 743279; in the data active = activity change below about -50%; inconclusive = mostly about -30% to -49%; also: % is scaled to controls: 0 for no effect and ±100 for the full control effect
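THP-1 cells pretreated 1 hr with compounds (up to 57.5 uM final), then stimulated with LPS (250 ng/mL final) plus ATP (1.25 mM final); secreted IL-1B measured by AlphaLISA after 16 hr, decreased signal indicating inhibition.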
S2 tox – cell viability loss in ATXN counter-screen; AID 651635; Potency, µM (top dose mostly 56.7 µM), actives largely listed as cytotoxic; S2 cells (HEK-293 line with an ATXN2-luciferase reporter) viability, CellTiter-Fluor protease fluorescence, 24 h; hit rate 0.49% among 400,000; also: potency is read from the fitted curve at half-maximal effect; nearly all actives have a fitted effect of over 40% in size
Starred values were filed as active, the others as inactive; i = inactive; u = inconclusive; x = no result given; [ ] = dose if it differs, or a comment. Shown are actives, neighbours in structure and some others; about 5.7% of the full set was active somewhere. Unless noted, calls follow the shape of the dose curve; as a rule, active = well fitted curve in the direction sought with a large enough effect; inconclusive = small, poorly fitted or top-dose-only effect, or another doubt; inactive = no such curve, though single readings can be large; an effect the other way counts as inactive or inconclusive.

SMILES	TGFb inhibitor	HepG2 tox	ATXN2 expr inh	IL-1B inflam inh	S2 tox
Cc1cc(/C=C2\C=Cc3ccccc32)cc(C)c1[N+](=O)[O-]	-10%	-27%	x	x	x
Cc1cccc(OCC(O)CNC(C)(C)C)c1C (stereo unspecified)	x	x	-7%	x	i
CCN(C(=O)Cn1nc(Cc2cccnc2)c2ccccc2c1=O)c1cc(C)ccc1C	u	-23%	x	x	x
COc1ccc(-c2oc3cccnc3c2C#CCO)cc1	-21%	0%	-10%	0	i
Cc1ccc(NC(=O)CCC(=O)N2CCSc3ccccc32)cc1	u	-24%	x	x	x
Brc1ccc(CSc2ccc3nnc(-c4ccccn4)n3n2)cc1	-1%	-18%	-5%	-79*	i
Fc1cccc(CCN2CCNC[C@H]2Cc2cccc3ccccc23)c1	16µM*	16µM*	-23%	-60*	u
Cc1ccc(/C=C/C(=O)Nc2ccc(Oc3ccccc3)cc2)o1	u	-23%	1%	-83*	i
O=C1Nc2ccc(Br)cc2/C1=C/C(=O)c1ccc2c(c1)OCO2	u	-110%	x	u	20µM*
O=C(NCc1ccco1)c1ccc(Cl)c(S(=O)(=O)N2CCOCC2)c1	-8%	4%	-2%	-8	i
CCCc1oc2ccc(NS(=O)(=O)c3ccc(OC)cc3)cc2c1C(=O)OCC	10µM*	-105%	x	x	x
COc1ccc(CCN=C(NS(=O)(=O)c2ccc(Cl)cc2)c2ccccc2)cc1	3%	1%	-30%	-66*	i
Nc1nc(N)c2cc(Sc3ccc4ccccc4c3)ccc2n1	11µM*	-179%	u	u	u
CN(C)CCNC(=O)c1ccccc1-c1cc2ccccc2c(=O)o1	1%	-5%	11%	-3	i
COc1ccc(C[C@H]2CN3C(=NC[C@@H]3Cc3ccccc3)N2CCNC(=O)CCC2CCCCC2)cc1	u	-117%	u	-21	22µM*
Cc1cc(Nc2ccccc2C(=O)O)ccc1Cl	x	x	x	x	i
COc1cccc(NC(=O)c2nc(S(C)(=O)=O)ncc2Cl)c1	16µM*	-96%	u	-101*	u
CC(C)(C)c1ccc(-c2noc(CCC(N)=O)n2)cc1	-12%	-10%	0.32µM*	14	i
Cc1ccc(CN2CCOCCS2(=O)=O)cc1	7%	23%	x	x	x
C[C@H](NC(=O)OC(C)(C)C)C(=O)c1ccco1	7%	13%	x	x	x
CN(C)CCCN(C(=O)c1ccc2c(c1)OCCO2)c1nc2cc3c(cc2s1)OCO3	22%	-13%	-23%	i	i
CC1(C)O[C@@H]2C[C@H]3[C@@H]4CCC5=CC(=O)C=C[C@]5(C)[C@@H]4[C@@H](O)C[C@]3(C)[C@]2(C(=O)CO)O1	x	x	-2%	x	i
COc1ccc(CNCCC(c2ccccc2)c2ccc(OC(C)C)cc2)cc1OC (stereo unspecified)	u	-104%	-24%	x	i
COCC(=O)Nc1cc(C(=O)N2CCSCC2)cc2nc(-c3ccccc3)n(C)c12	x	x	x	x	i
CCOC(=O)CSC1=NC(=O)/C(=C\c2ccc(Cl)cc2)S1	9%	-41%	25µM*	u	u
SMILES	TGFb inhibitor	HepG2 tox	ATXN2 expr inh	IL-1B inflam inh	S2 tox
CCC1Nc2ncnc(N3CCN(c4ccccn4)CC3)c2N(Cc2ccc(Cl)cc2)C1=O (stereo unspecified)	-14%	-1%	-24%	-59*	i
CCc1ccc(NC(=O)C2CCCN(S(=O)(=O)c3c(C)noc3/C=C/N(C)C)C2)cc1 (stereo unspecified)	u	-13%	x	x	x
CN1c2ccccc2-c2nc(SCC(=O)Nc3ccccc3)ncc2S1(=O)=O	-39%	-27%	-11%	x	i
Cc1cc(NS(=O)(=O)c2ccc(NC(=O)c3c(F)c(F)c(F)c(F)c3F)cc2)nc(C)n1	4%	-1%	3%	-20	i
COc1ccc(OC(F)(F)F)cc1CC1(C)C(=O)Nc2ccc(-c3ccsc3)cc21 (stereo unspecified)	13µM*	-103%	-13%	-7	x
CCOc1ccc(-c2ccc(SC)nn2)cc1	17%	13µM*	u	u	i
COc1cccc(OCCn2cccc2/C=C2/C(=N)N3OC(C)=CC3=NC2=O)c1	-8%	-1%	-1%	38	i
O=C(Nc1ccc2ccccc2c1)c1ccccc1O	u	-38%	u	-69*	i
Cc1nnc(SCC(=O)N2CCCC2)n1-c1ccc(F)cc1	0%	4.5µM*	-7%	0	i
CNc1ncnc2c1ncn2[C@@H]1O[C@H](CO)[C@@H](O)[C@H]1O	u	6%	63%	55	i
CC(=O)Nc1cn(-c2ccccc2)nc1-c1ccccc1	-2%	-9%	-19%[11.3 µM]	-79*	i
CC1CCN(C(c2ccccc2)c2sc3nc(-c4ccco4)nn3c2O)CC1 (stereo unspecified)	-18%	-23%	x	x	x
CCNC(=O)[C@@H]1CCCN1C(=O)[C@H](CCCN=C(N)N)NC(=O)[C@H](CC(C)C)NC(=O)CNC(=O)[C@H](Cc1ccc(O)cc1)NC(=O)[C@H](CO)NC(=O)[C@H](Cc1c[nH]c2ccccc12)NC(=O)[C@H](Cc1cnc[nH]1)NC(=O)[C@@H]1CCC(=O)N1	x	x	11%	x	i
CC1=C(C#N)c2nc(N)c(C#N)c(C)c2/C1=C\c1ccc(-c2ccccc2C(=O)O)o1	-2%	7%	-1%[11.3 µM]	-88*	u
CCOC(=O)c1ccc(NC(=O)c2nc(SC(C)C)ncc2Cl)cc1	-19%	-24%	-24%	x	i
Cc1ccc(SSc2cc(C)ccc2N)c(N)c1	u	-65%	u	-108*	x
O=C(Nc1nc(-c2ccccc2)cs1)Nc1ccc(F)cc1F	0%	3%	-6%	-16	i
Cc1cnc(SCC2CCCO2)nc1C1CCCN(Cc2nc(-c3ccccc3)cs2)C1 (stereo unspecified)	x	x	x	x	i
COc1cc2nc(CCc3nc4cc(OC)c(OC)cc4[nH]3)[nH]c2cc1OC	-21%	-10%	x	x	x
O=C(/C=C/c1cccc(F)c1)NC1CCN(Cc2ccccc2)CC1	u	-20%	u	-13	i
Cc1ccc(NC(=O)c2nc(S(C)(=O)=O)ncc2N(Cc2ccc(C(C)(C)C)cc2)Cc2ccco2)cc1C	-11%	-7%	5%	x	i
